Screening data from PubChem.
The full list was thinned out, with hits kept by preference.
HT1080 IDH1KD tx: kills HT-1080 cells with IDH1 knockdown. actives 2% (n = 360,000). AID 686971. HT-1080 IDH1 knockdown viability, ATP luminescence, 48 h. Potency, µM (doses to about 46.1 µM), for inactives: at the top dose activity, negative = toxicity, most hits filed as cytotoxic;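 further: potency means the concentration at half of the fitted maximal effect; 0% = DMSO wells and -100% = cell-free medium wells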
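% activity derives from luminescence (CellTiter-Glo), normalised to DMSO and no-cell wells. HT-1080-IDH1KD cells, 750/well, had 48 h compound exposure at 37 °C.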
ALOX12 inh: blocks human arachidonate 12S-lipoxygenase; P18054; Potency, µM (top dose mostly 108 µM), for inactives: top-dose activity change, negative = inhibition, usual class: inhibitors; AID 1671190; actives 1.1% (n = 580,000); purified 12hLO, xylenol orange hydroperoxide absorbance; further: potency means the concentration at half of the fitted maximal effect
Target sequence (P18054 whole entry, looked up): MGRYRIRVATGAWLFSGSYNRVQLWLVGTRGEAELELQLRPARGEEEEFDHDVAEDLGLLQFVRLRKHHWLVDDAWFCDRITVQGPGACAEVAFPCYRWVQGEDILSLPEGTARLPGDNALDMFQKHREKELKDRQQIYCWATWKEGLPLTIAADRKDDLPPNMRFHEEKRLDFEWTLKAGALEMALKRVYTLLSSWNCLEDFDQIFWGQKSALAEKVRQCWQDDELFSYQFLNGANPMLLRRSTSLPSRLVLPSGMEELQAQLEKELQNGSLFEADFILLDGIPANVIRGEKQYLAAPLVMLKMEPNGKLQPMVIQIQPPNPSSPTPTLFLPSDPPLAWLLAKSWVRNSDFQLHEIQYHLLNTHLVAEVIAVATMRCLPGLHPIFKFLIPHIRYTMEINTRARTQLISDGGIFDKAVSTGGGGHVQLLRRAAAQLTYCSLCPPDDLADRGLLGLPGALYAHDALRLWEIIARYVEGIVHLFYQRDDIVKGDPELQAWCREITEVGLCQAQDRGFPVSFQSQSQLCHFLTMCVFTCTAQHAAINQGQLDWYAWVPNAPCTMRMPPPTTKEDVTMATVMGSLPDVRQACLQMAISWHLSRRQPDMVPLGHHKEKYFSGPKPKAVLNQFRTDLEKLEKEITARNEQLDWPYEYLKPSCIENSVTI
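Purified human 12hLO (150 nM final) in 25 mM Hepes, 0.01% Triton X-100, pH 7.0 was preincubated 15 min at room temperature with compound. Then 40 uM arachidonic acid was added, 30 min. Hydroperoxide was read by Fe-XO absorbance ratio 573/405 nm.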
IL1B secr inh: blocks inflammasome-driven IL-1 beta release; THP-1 LPS/ATP IL-1B secretion, AlphaLISA, 16 h; hits give low values; activity change, % at 57.5 µM; actives 4.7% (n = 360,000); AID 743279; in the data active means activity change below about -50%; inconclusive means mostly about -30% to -49%
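THP-1 cells pretreated 1 hr with compounds (up to 57.5 uM final), then stimulated with LPS (250 ng/mL final) plus ATP (1.25 mM final); secreted IL-1B measured by AlphaLISA after 16 hr, decreased signal indicating inhibition.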
TDP1 cell CPT: growth inhibition of DT40 Tdp1-/-;hTDP1 cells with camptothecin (screen for TDP1 inhibitors) | chicken DT40 Tdp1-/-;hTDP1 cells + 20 nM CPT, ATP luminescence, 48 h | Potency, µM (highest dose often 46.2 µM), for inactives: at the highest dose activity change, negative = growth inhibition, actives largely listed as inhibitors | actives 12% (n = 420,000) | AID 686979; further: potency means the concentration at half of the fitted maximal effect; nearly all actives have a fitted effect of over 55% in size
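Cell growth measured by CellTiter-Glo luminescence after a minimum 48 h, 37 C compound exposure with 20 nM CPT in Tdp1-knockout DT40 cells stably expressing hTDP1, seeded 400/well; qHTS titration format.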
HT1080-NT tox: kills 2HG-producing HT-1080-NT fibrosarcoma cells; HT-1080-NT fibrosarcoma viability, CellTiter-Glo ATP luminescence, 48 h; Potency, µM (series often up to 46.1 µM), for the others: top-dose activity, negative = less viability, usual class: cytotoxic; actives 1.6% (n = 360,000); AID 686970;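 further: NT is the 2HG producing partner of a matched IDH1 knockdown line; potency means the concentration at half of the fitted maximal effect; 0% = DMSO-treated cells and -100% = media-only wells without cells; nearly all actives have a fitted effect of over 55% in size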
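HT-1080-NT; 750 cells/well; 5% FBS RPMI; 48 h compound, 37 degrees C; CellTiter-Glo luminescence; curve fitting and curve-class assignment.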
DT40 TDP1 no CPT: qHTS for Inhibitors of human tyrosyl-DNA phosphodiesterase 1 (TDP1): qHTS in cells in absence of CPT; DT40 Tdp1-/- hTDP1 cells, no CPT, ATP luminescence, 48 h; Potency, µM (titrated, usually from 46.2 µM), for inactives: top-dose activity change, negative = growth inhibition, most hits filed as inhibitors; actives 15% (n = 420,000); AID 686978, 2013; further: potency means the concentration at half of the fitted maximal effect; nearly all actives have a fitted effect of over 55% in size
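Luminescent ATP content (CellTiter-Glo) served as the growth readout. Knockout chicken DT40 cells expressing human TDP1 were exposed to compounds without camptothecin for a minimum 48 hr at 37 °C.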
The depositor's hits bear a star. Unless noted, the call rests on the fitted dose curve; in most records, active means well fitted curve in the direction sought with a large enough effect; inconclusive means small, poorly fitted or top-dose-only effect, or another doubt; inactive means no such curve, though single readings can be large; an effect the other way counts as inactive or inconclusive. Unless noted, on the % scale 0 is the no-effect control and ±100 the full control effect.

O=C(NCC1Cn2cccc2CN1Cc1ccccc1)c1ccsc1 (stereo not drawn) was read as ALOX12 inh 157.4%.
Screening O=C(COc1nsnc1N1CCOCC1)Nc1ccc(Cl)cc1 returned HT1080 IDH1KD tx 9.9%, ALOX12 inh -4.7%, IL1B secr inh 27.2, TDP1 cell CPT inconclusive, HT1080-NT tox 0.1% and DT40 TDP1 no CPT 14.6µM*.
For Cc1cnn(CC(=O)N2C[C@@H](COCC3CC3)[C@H](c3ccncc3)C2)c1 the results were ALOX12 inh 34.4%.
`Cc1cccc(C)c1N=Cc1c(O)n(-c2nccs2)c(=O)c2ccccc12` gave HT1080 IDH1KD tx 0.5%, IL1B secr inh -50.5*, TDP1 cell CPT 14.6µM*, HT1080-NT tox -4.6% and DT40 TDP1 no CPT 20.6µM*.
For CCn1ccc(C(=O)N2CCC(N3C[C@H](O)C[C@H]3C(=O)NCc3cccc(OC)c3)CC2)n1 the results were ALOX12 inh 34.2%.
COc1cc(NC(=O)Nc2nc(C(N)C(C)C)cs2)cc(OC)c1OC (stereo not drawn) was read as HT1080 IDH1KD tx inconclusive, ALOX12 inh -1.9%, IL1B secr inh -5.2, TDP1 cell CPT inconclusive, HT1080-NT tox 16.4µM* and DT40 TDP1 no CPT inconclusive.
Screening CC1CCCN(Cc2cn3c(-c4cccc(Br)c4)nnc3s2)C1 (stereo not drawn) returned ALOX12 inh 0.2%, TDP1 cell CPT 23.1µM* and DT40 TDP1 no CPT inconclusive.
`O=C1NC[C@H](Cc2ccccc2)N(C[C@H]2CCCN2C[C@H](Cc2ccccc2)N2C[C@H](Cc3ccc(O)cc3)N(CC3CCCCCC3)C(=O)C2=O)C1=O` gave HT1080 IDH1KD tx inconclusive, ALOX12 inh inconclusive, IL1B secr inh 0.0, TDP1 cell CPT inconclusive, HT1080-NT tox inconclusive and DT40 TDP1 no CPT inconclusive.
Screening Cc1cc(C)cc(OCCSc2nc3ccc(NC(=O)c4cccs4)cc3s2)c1 returned ALOX12 inh -21.3%, TDP1 cell CPT inconclusive and DT40 TDP1 no CPT 20.6µM*.
O=S(=O)(c1cccc(F)c1)N1CCN(Cc2cccc3cccnc23)CC1 was read as ALOX12 inh -13.1%.
`c1ccc2c(-c3cccc4nccn34)cncc2c1` gave HT1080 IDH1KD tx -7.7%, ALOX12 inh -2.1%, IL1B secr inh -3.8, TDP1 cell CPT inconclusive, HT1080-NT tox 1.0% and DT40 TDP1 no CPT inconclusive.
Screening COc1ccccc1C(=O)N(Cc1nc(-c2ccc(Cl)cc2)no1)C(C)C returned HT1080 IDH1KD tx -22.0%, ALOX12 inh -26.1%, IL1B secr inh 8.1, TDP1 cell CPT 29.1µM*, HT1080-NT tox -3.5% and DT40 TDP1 no CPT 16.4µM*.
Oc1ccc(C[C@@H]2CNCCN2CCc2cc(C(F)(F)F)cc(C(F)(F)F)c2)cc1 was read as HT1080 IDH1KD tx -22.1%, ALOX12 inh -21.4%, IL1B secr inh -66.8*, TDP1 cell CPT 23.1µM*, HT1080-NT tox inconclusive and DT40 TDP1 no CPT inconclusive.
`Cc1ccc(NCC(=O)N=Nc2c(O)[nH]c3ccc([N+](=O)[O-])cc23)cc1` gave HT1080 IDH1KD tx inconclusive, ALOX12 inh 0.0%, IL1B secr inh 66.5, TDP1 cell CPT inconclusive, HT1080-NT tox inconclusive and DT40 TDP1 no CPT 23.1µM*.
Screening O=C(CSCc1cnn(-c2ccccc2)c1-n1cccc1)N1CCN(Cc2ccccc2)CC1 returned HT1080 IDH1KD tx 3.2%, ALOX12 inh -28.0%, IL1B secr inh -1.3, TDP1 cell CPT inconclusive, HT1080-NT tox -11.1% and DT40 TDP1 no CPT 13µM*.
For COCCNC(=O)CSc1nnc(-c2ccc(C)cc2)c(-c2ccc(C)cc2)n1 the results were HT1080 IDH1KD tx -11.6%, ALOX12 inh -14.0%, IL1B secr inh -26.1, TDP1 cell CPT 25.9µM*, HT1080-NT tox -7.4% and DT40 TDP1 no CPT inconclusive.
`Brc1ccc(-c2nnc3sc(CN4CCCCC4)cn23)cc1` gave ALOX12 inh -6.0%, TDP1 cell CPT -8.8% and DT40 TDP1 no CPT -24.7%.
Screening COc1ccccc1NS(=O)(=O)c1cc(NC(=O)COc2ccccc2F)ccc1N1CCOCC1 returned HT1080 IDH1KD tx 1.7%, ALOX12 inh inconclusive, IL1B secr inh -6.6, TDP1 cell CPT inconclusive, HT1080-NT tox 2.8% and DT40 TDP1 no CPT inconclusive.
For COc1ccc(N=C2SCC(c3ccccc3)=NN2C)cc1 the results were HT1080 IDH1KD tx -5.6%, ALOX12 inh inconclusive, IL1B secr inh -8.0, TDP1 cell CPT inconclusive, HT1080-NT tox -8.1% and DT40 TDP1 no CPT inconclusive.
Screening COc1ccc(/C=N/NC(=O)C2c3ccccc3-c3ccccc32)cc1 returned HT1080 IDH1KD tx inconclusive, ALOX12 inh 13.8%, IL1B secr inh 5.9, TDP1 cell CPT inconclusive, HT1080-NT tox -28.8% and DT40 TDP1 no CPT 20.6µM*.
NC(=O)c1c(NC(=O)CN2CCN(S(=O)(=O)c3ccccc3)CC2)sc2c1CCC2 was read as HT1080 IDH1KD tx -11.0%, ALOX12 inh -7.8%, IL1B secr inh -51.1*, TDP1 cell CPT 13µM*, HT1080-NT tox inconclusive and DT40 TDP1 no CPT 18.4µM*.
COC(=O)C1=C(C)N=C2SC=C(CC(=O)NC3CCCCC3)N2C1c1cccc(OC)c1 (stereo not drawn) was read as ALOX12 inh 43.9%.
CCOc1ccc(-n2cc(-c3ccccc3)c3c(=S)nc[nH]c32)cc1 was read as HT1080 IDH1KD tx 0.0%, ALOX12 inh inconclusive, IL1B secr inh 9.2, TDP1 cell CPT 14.6µM*, HT1080-NT tox inconclusive and DT40 TDP1 no CPT inconclusive.
COC(=O)COc1ccc2c(=O)c(Oc3ccc(Br)cc3)c(C)oc2c1 was read as ALOX12 inh -5.1%.
